From the supplement of paper PMC6555819 come the findings set out here.

This experiment relates to LXRa homodimer (NR concentration 270 nM). Kind of experiment: PBM binding z-score (relative to random genomic background probes); higher = stronger binding; sequences stand for … in GC…GCGATTGACAGCGTAGAATGAAGG
In short, it runs like this: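 Antibodies against each partner of ligand-free nuclear receptor dimers (one per run) detected binding on custom Agilent 4×180K protein-binding microarrays after 1 h incubation. The double-stranded probes had 34-nt variable regions carrying direct-repeat seeds, single-nucleotide variants, half-site ablations and random human genomic background sequences. Binding z-scores, from regression-normalized fluorescence, use the random background probes as reference.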
Take CGAACTAGGTAACCAGGACAGTGAAGAGGTTGGA: the PBM binding z-score was -0.222.

Take CGAACTAGGTCAAAGGACAGTTAAAGGCGACGTA: the PBM binding z-score came to 0.333.

As to CGAACTAGGTCAAAGGACAGTGCAAGGCGACGTA, the PBM binding z-score was determined as 0.126.

The sequence CGAACTAGGTTACCAGGACAGTGAAGAGGTTGGA gave a PBM binding z-score of -0.296.

In the case of CGAACTAGGTCACCAGGAGAGTGAAGAGGTTGGA, the PBM binding z-score was -0.171.

Regarding ATATGTAGGTTAGGGTCATCCAGAAAGTAGGGAA, the PBM binding z-score worked out at 1.16.

For CGAACTAGGTCACCCGGACAGTGAAGAGGTTGGA, the PBM binding z-score is 0.102.

On to ATATGTAGGTTTGGGTCATTCAGAAAGTAGGGAA, for which the PBM binding z-score was 0.946.

As to CGAACTAGGTCAAAGGACAGGGAAAGGCGACGTA, the PBM binding z-score is -0.139.

As to CGAACTAGGTCACAGGACAGTGAAAGGCGACGTA, the PBM binding z-score was -0.102.

In the case of CGAAATAGGTCACCAGGACAGTGAAGAGGTTGGA, the PBM binding z-score was determined as 0.461.

For the sequence CGAACTAGGTCGAAGGACAGTGAAAGGCGACGTA, the PBM binding z-score is -0.395.

The sequence CGAACTAGTTCAAAGGACAGTGAAAGGCGACGTA yielded a PBM binding z-score of -0.428.

In turn, ATATGTAGGTTATGGTCATTCAGAAAGTAGGGAA came in with a PBM binding z-score of 0.432.

For the sequence CGAACTAGGTTAAAGGACAGTGAAAGGCGACGTA, the PBM binding z-score was -0.254.

As to CGAACTAGGTCAAAGGACAGAGAAAGGCGACGTA, the PBM binding z-score was -0.0116.

In the case of CGAACTAGGTCACCAGGACAGTGATGAGGTTGGA, the PBM binding z-score is 0.0863.

The sequence ATATGTAGGTTAGGGTCATGCAGAAAGTAGGGAA came in with a PBM binding z-score of 0.926.

CGAACTAGGTCAAAGGACAGTGACAGGCGACGTA returned a PBM binding z-score of 0.19.

For the sequence CGTACTAGGTCAAAGGACAGTGAAAGGCGACGTA, the PBM binding z-score is 0.17.

ATACGTAGGTTAGGGTCATTCAGAAAGTAGGGAA returned a PBM binding z-score of 1.16.

As for ATATGTAGGTTAGGGTCATTAAGAAAGTAGGGAA, the PBM binding z-score stood at 1.04.

The sequence CGAACTAGGTGACCAGGACAGTGAAGAGGTTGGA showed a PBM binding z-score of -0.313.

Take CGAACTAGGTCATAGGACAGTGAAAGGCGACGTA: the PBM binding z-score stood at 0.169.

In turn, CGAGCTAGGTCAAAGGACAGTGAAAGGCGACGTA yielded a PBM binding z-score of -0.157.

ATATGTAGGTGAGGGTCATTCAGAAAGTAGGGAA yielded a PBM binding z-score of 1.02.

In turn, ATAGGTAGGTTAGGGTCATTCAGAAAGTAGGGAA registered a PBM binding z-score of 2.09.

AGATGTAGGTTAGGGTCATTCAGAAAGTAGGGAA: the PBM binding z-score stood at 1.53.

Turning to AAATGTAGGTTAGGGTCATTCAGAAAGTAGGGAA, the PBM binding z-score is 1.68.

CGAACTAGGTCAAAGGAAAGTGAAAGGCGACGTA registered a PBM binding z-score of -0.168.

CGAACTAGGTCACCAGGACATTGAAGAGGTTGGA: the PBM binding z-score was found to be 0.557.

Regarding CGAACTAGGTCAAAGGACAGTCAAAGGCGACGTA, the PBM binding z-score is -0.061.

In turn, CGAAATAGGTCAAAGGACAGTGAAAGGCGACGTA gave a PBM binding z-score of 0.474.

In turn, ATATGAAGGTTAGGGTCATTCAGAAAGTAGGGAA returned a PBM binding z-score of 1.26.

The sequence ATATGTGGGTTAGGGTCATTCAGAAAGTAGGGAA registered a PBM binding z-score of 1.97.

In turn, CGAACTAGGTCAAAGGACAGTAAAAGGCGACGTA showed a PBM binding z-score of 0.208.

In turn, ATATGTAGGTTAGGGGCATTCAGAAAGTAGGGAA came in with a PBM binding z-score of 0.824.

As for CGAACTAGGTCACCAGGCCAGTGAAGAGGTTGGA, the PBM binding z-score was -0.125.

Regarding CGAACTAGGTCACCAAGACAGTGAAGAGGTTGGA, the PBM binding z-score was -0.0683.
